Assay outcomes as filed in PubChem.
TDP1 cell noCPT – qHTS for Inhibitors of human tyrosyl-DNA phosphodiesterase 1 (TDP1): qHTS in cells in absence of CPT; DT40 Tdp1-/- hTDP1 cells, no CPT, ATP luminescence, 48 h; Potency, µM (doses to about 46.2 µM), actives largely listed as inhibitors; hit rate 15% among 420,000; also: nearly all actives have a fitted effect of over 55% in size
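Chicken DT40 Tdp1-/- cells stably complemented with human TDP1 were seeded at 400 cells/well with DMSO in place of 20 nM camptothecin. After compound pinning, cells grew at least 48 hr at 37 °C; viability read by CellTiter-Glo luminescence.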
TDP1 inh – blocks human tyrosyl-DNA phosphodiesterase 1; AID 485290; hit rate 0.28% among 350,000; recombinant TDP1, AlphaScreen DNA substrate cleavage; Potency, µM (titrated, usually from 130 µM), actives largely listed as inhibitors; also: nearly all actives have a fitted effect of over 40% in size
Target sequence (Q9NUW8 whole entry, looked up): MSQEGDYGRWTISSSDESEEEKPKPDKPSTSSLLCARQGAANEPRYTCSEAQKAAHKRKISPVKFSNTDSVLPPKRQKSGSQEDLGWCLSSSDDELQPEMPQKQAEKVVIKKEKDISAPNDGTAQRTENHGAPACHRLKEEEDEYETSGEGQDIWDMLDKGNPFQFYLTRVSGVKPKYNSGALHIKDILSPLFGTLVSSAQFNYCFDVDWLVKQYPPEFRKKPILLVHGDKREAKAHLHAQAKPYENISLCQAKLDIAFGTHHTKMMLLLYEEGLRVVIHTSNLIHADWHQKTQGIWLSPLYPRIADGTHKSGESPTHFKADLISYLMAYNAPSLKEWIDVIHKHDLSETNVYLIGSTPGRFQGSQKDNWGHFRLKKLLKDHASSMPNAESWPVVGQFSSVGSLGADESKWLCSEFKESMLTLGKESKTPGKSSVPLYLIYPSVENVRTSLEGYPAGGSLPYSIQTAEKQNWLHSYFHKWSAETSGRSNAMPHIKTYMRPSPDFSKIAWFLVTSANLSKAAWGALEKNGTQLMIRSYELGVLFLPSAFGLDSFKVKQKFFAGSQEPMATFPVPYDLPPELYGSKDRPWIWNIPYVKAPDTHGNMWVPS
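Recombinant E. coli-expressed Tdp1 (1 nM) preincubated with compound 15 min at RT, then 5'-biotin/3'-phosphotyrosine-FITC DNA substrate (15 nM) added for 5 min. AlphaScreen beads (10 ug/ml) added, 10 min RT; tyrosine-FITC cleavage read as signal loss.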
ClpP mod – qHTS Assay for Activators of ClpP. ATP-dependent Clp protease proteolytic subunit (Bacillus subtilis (strain 168)), P80244. purified B. subtilis ClpP, FRET peptide cleavage, 20 min. Potency, µM (highest dose often 57.5 µM). hit rate 1.9% among 340,000; active = well fitted falling curve with a large enough effect; inconclusive = small, poorly fitted or top-dose-only effect; inactive = no such curve, though single readings can be large or run the other way; also: the source files actives as falling curves though it sought activators and does not explain the sign; nearly all actives have a fitted effect of over 65% in size
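FRET quenching reversal measured ClpP activation: 10 microg/mL B. subtilis ClpP at pH 8 with the FRET-FV decapeptide, read at 430 nm after 320 nm excitation. The 20-min minus 0-min signal was scaled between DMSO/no-enzyme wells and ADEP (5.8 microM final).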
DT40 TDP1 CPT – growth inhibition of DT40 Tdp1-/-;hTDP1 cells with camptothecin (screen for TDP1 inhibitors); chicken DT40 Tdp1-/-;hTDP1 cells + 20 nM CPT, ATP luminescence, 48 h; Potency, µM (titrated, usually from 46.2 µM), hits mostly inhibitors; hit rate 12% among 420,000; also: nearly all actives have a fitted effect of over 55% in size
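Chicken DT40 Tdp1-/- cells stably complemented with human TDP1 were seeded at 400 cells/well in medium containing 20 nM camptothecin, exposed to pin-transferred compounds, and grown at 37 °C for at least 48 hr. Viability was read as ATP luminescence.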
A number is an active result; . = inactive; ? = inconclusive; / = no result shown; [ ] = dose if it differs, or a comment. Sampled rows, rich in hits. Any-hit rate of the full collection: about 17%. Unless noted, calls follow the shape of the dose curve; as a rule, active = well fitted curve in the direction sought with a large enough effect; inconclusive = small, poorly fitted or top-dose-only effect, or another doubt; inactive = no such curve, though single readings can be large; an effect the other way counts as inactive or inconclusive.

SMILES | TDP1 cell noCPT | TDP1 inh | ClpP mod | DT40 TDP1 CPT
CCCCOc1ccc(CNC(=O)C2CCCN(c3nnc(-n4c(C)ccc4C)s3)C2)cc1 (centres undefined) | ? | . | . | ?
O=C(Nc1ccc(Cl)c(S(=O)(=O)N2CCCCC2)c1)C1=COCCO1 | . | / | 14µM | ?
COc1ccc(NS(=O)(=O)c2ccc(NC(=O)c3cnn4c(C(F)F)cc(-c5ccc(C)cc5)nc34)cc2)cc1 | / | . | / | /
Nc1ccc(S(=O)(=O)N2CCC(Cc3ccccc3)CC2)cc1 | . | / | . | ?
O=C(c1ccc2c(c1)CCN2S(=O)(=O)c1ccccc1)N1CCN(c2ccc(F)cc2)CC1 | 15µM | . | . | 23µM
CNC[C@@H]1Oc2ccc(NC(=O)Nc3cccc4ccccc34)cc2C(=O)N([C@@H](C)CO)C[C@@H]1C | / | . | / | /
COC(=O)c1c(O)cc(C(C)(C)C)n(-c2ccccc2)c1=O | . | . | . | .
Cc1cc(Cl)cc(C)c1OCCNCc1ccccc1 | 21µM | / | . | ?
COc1ccccc1-c1noc(-c2ccccc2C(=O)Nc2ccccc2)n1 | . | . | . | .
COc1ccc2nc(Nc3nc(CSc4ccc(C)cc4)cc(=O)[nH]3)nc(C)c2c1 | 18.4µM | . | / | ?
COCCCn1c(C(=O)N2CCOCC2)cc2c(=O)n3ccccc3nc21 | . | . | . | .
Cc1ccc(O)c(NC(=O)c2ccccc2-c2ccccc2C(=O)O)c1 | . | / | 25.1µM | .
COc1ccccc1CCC(=O)Nc1cc(S(=O)(=O)N2CCCCC2)ccc1N1CCN(C)CC1 | 21µM | / | . | ?
CCN(CC)S(=O)(=O)c1ccc(N2CCCC2)c(NC(=O)c2ccc(N3CCCC3=O)cc2)c1 | ? | . | . | .
Cc1ccc(S(=O)(=O)NCCC(=O)OCC(=O)N2CCCC2=O)cc1 | . | . | . | .
CCOc1ccc(NC(=O)CSc2nc(N3CCOCC3)nc(N3CCOCC3)n2)cc1 | . | . | . | .
O=C1NCCN1CCN1CCC(c2cn(-c3ccc(F)cc3)c3ccc(Cl)cc23)CC1 | 2.7µM | / | / | 3µM
CCn1cc(C(=O)N2CCN(c3ccccc3)CC2)c(=O)c2cc(S(=O)(=O)N(C)C)ccc21 | . | . | . | .
CCO[C@@H]1OC(C(=O)N2CCCCCCC2)=C[C@H](c2csc3ccccc23)[C@H]1CCCO | 23µM | . | . | 21µM
CCOC(=O)[C@]12CCCC=C1N(Cc1cccc3ccccc13)C(=O)[C@H](CC(=O)N1CCSCC1)C2 | ? | / | . | ?
Cc1ccccc1NC(=O)c1ccc(NC(=O)C2CCCO2)cc1 (centres undefined) | . | . | 16µM | .
c1ccc(N/N=C(\Cc2nc3ccccc3[nH]2)c2ccccc2)cc1 | ? | . | . | ?
Cc1cc2ccccc2n2c(SCC(=O)Nc3ccc(S(=O)(=O)N4CCC(C)CC4)cc3)nnc12 | 23µM | . | . | 29µM
O=C(CNC(=O)c1ccc2n[nH]nc2c1)OC(C(=O)Nc1cc(C(F)(F)F)ccc1Cl)c1ccccc1 (centres undefined) | / | . | / | /
CCN(CC)CCNC1=NCCn2c1cc1cc(OC)ccc12 | ? | . | ? | 21µM
SMILES | TDP1 cell noCPT | TDP1 inh | ClpP mod | DT40 TDP1 CPT
COc1ccc(OCc2ccc(-c3nc(C#N)c(N4CCN(c5cccc(Cl)c5)CC4)o3)o2)cc1 | . | . | 3.5µM | .
COC(=O)[C@]1(Cc2ccccc2)N[C@H](CN(C)C(=O)Nc2ccc(C(F)(F)F)cc2)[C@@H]2C(=O)N(C)C(=O)[C@@H]21 | ? | . | . | 12µM
COc1cccc(CNC(=O)C2CCCN(c3nnc(-n4c(C)ccc4C)s3)C2)c1OC (centres undefined) | ? | . | . | ?
O=C(O)c1ccc2c(c1)S(=O)(=O)c1cc(N3CCN(c4ncccn4)CC3)ccc1C2=O | . | / | . | .
O=C(CNC(=O)/C=C/c1ccco1)N=Nc1c(O)[nH]c2ccccc12 | . | 40µM | . | .
CN(C)c1ccc(C(CNC(=O)c2ccccc2Br)c2c[nH]c3ccccc23)cc1 (centres undefined) | . | . | . | .
COc1ccc(CC(N)c2csc(NC(=O)Nc3cc(OC)ccc3OC)n2)cc1 (centres undefined) | 5.8µM | / | . | 5.2µM
C=CCC[C@@H](Cc1ccc(F)cc1)C(=O)OC[C@@H](Cc1ccccc1)NC(=O)[C@@H](CC=C)CC(=O)N[C@@H](CO)Cc1ccccc1 | ? | . | . | ?
Cn1c(=O)c(=O)n(C)c2cc(N3CCCC3)c(NS(=O)(=O)c3ccc(F)cc3)cc21 | . | . | . | .
CN(C)c1ccc(C(=C2C=CC(=[N+](C)C)C=C2)c2ccccc2)cc1 | 0.6µM | . | / | 0.84µM
O=c1oc(-c2ccccc2F)nc2c1cnn2-c1ccccc1 | 23µM | . | . | ?
Cc1cc(/C=N/n2c(COc3ccccc3C)nc3ccccc3c2=O)c(O)c([N+](=O)[O-])c1 | 13µM | . | . | 18µM
CCn1c(SCC(=O)Nc2ccc(F)cc2)nnc1-c1cnccn1 | . | . | . | .
Cc1ccc(Cn2c(=O)n(CCCCC(=O)NCCc3ccc(Cl)cc3)c(=O)c3ccccc32)cc1 | ? | . | . | ?
C[C@@H](C(=O)N[C@@H](CO)Cc1ccccc1)[C@@H]1C[C@@]1(C)[C@@H](NC(=O)OCc1ccccc1)c1ccccc1 | / | . | / | /
COc1ccc(-c2cn3c(n2)sc2cc(C(=O)NCCCN4CCN(C)CC4)ccc23)cc1 | 1.3µM | . | ? | 1.2µM
Cc1ccc(-n2c(SCC(=O)NCc3ccc(F)cc3)nc3c([nH]c4ccccc43)c2=O)cc1 | 23µM | . | 32µM | 18µM
Cc1ccc(S(=O)(=O)N(Cc2nc(-c3cccc(C)c3)no2)C2CCCCC2)cc1 | 10µM | / | . | ?
COc1ccc(C(=O)OCC(=O)Nc2c(C)n(C)n(-c3ccccc3)c2=O)cc1OC | . | . | . | .
Cc1cccc(-n2c(-c3ccncc3)n[nH]c2=S)c1C | . | 18µM | . | .
C/C(Cn1cnc([N+](=O)[O-])n1)=N/NC(=O)COc1c(Cl)cc(Cl)cc1Cl | . | . | . | .
CCN1CCN(CCCN(Cc2cccs2)C(=S)Nc2ccccc2C)CC1 | . | . | / | .
CC1=NN(c2ccccc2)C(=O)C1N=Nc1ccccc1 (centres undefined) | . | . | / | .
COCCCn1c(C(=O)NC2CCCCC2C)cc2c(=O)n3cccc(C)c3nc21 (centres undefined) | 21µM | . | . | 16µM
O=C(CCN1C(=O)c2ccccc2C1=O)NCc1ccc(Cl)cc1 | . | / | / | .
Cc1ccc(S(=O)(=O)N2CCOC2CNC(=O)C(=O)NCCCc2ccccc2)cc1 (centres undefined) | 18.4µM | . | . | ?
